# In PubChem BioAssay (Tox21):
# A number with no mark means an inactive call. Inconclusive results are not listed. A call without a number means that no potency is given here. Active and inactive are the calls of the source. Calls come from the whole dose curve; as a rule, active = well fitted curve in the direction sought with a large enough effect in the repeat runs; inconclusive = weak or mixed curves; inactive = no such curve, though single readings can be large; an effect the other way counts as inactive or inconclusive.
# How the values were obtained:
# [1] = Caspase-3/7 induction in HepG2 cells by small molecules, qHTS assay (AID 1346978); note: nearly all actives have a fitted effect of over 15% in size
# Procedure, shortened: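 Wild-type HepG2 cells (2,000/well) were settled 5 h at 37 C, 5% CO2, then exposed to compounds in DMSO for 17 h. Caspase-3/7 activity was read by luminescence 30 min after adding Caspase-Glo 3/7 reagent at room temperature.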
# [2] = Caspase-3/7 induction in CHO-K1 cells by small molecules, qHTS cell viability counter screen (AID 1346979); note: nearly all actives have a fitted effect of over 35% in size; note: potency is the fitted concentration of half-maximal effect
# Procedure, shortened: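 Multiplexed with Caspase-Glo 3/7 in CHO-K1 cells, this counter screen added CellTiter-Fluor after 16hr of compound exposure and recorded fluorescence 1hr later.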
# [3] = Caspase-3/7 induction in CHO-K1 cells by small molecules, qHTS assay (AID 1346980); note: nearly all actives have a fitted effect of over 15% in size
# Procedure, shortened: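 Wild-type cells were seeded at 1,500 per well and settled 5 hr at 37 C, 5% CO2, then exposed to DMSO-dissolved compounds for 17 hr. Caspase-Glo 3/7 reagent was added, and luminescence was read after 30min at room temperature.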
# [4] = Caspase-3/7 induction in HepG2 cells by small molecules, qHTS cell viability counter screen (AID 1346981); note: nearly all actives have a fitted effect of over 30% in size; note: potency is the fitted concentration of half-maximal effect
# Procedure, shortened: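 In this quantitative HTS counter screen, compounds delivered in DMSO were left on unmodified HepG2 cells for 16 hr at 37 C. Viability was then determined fluorometrically with CellTiter-Fluor, in parallel with caspase-3/7 induction in the same wells.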
# [5] = biological target: Nuclear receptor subfamily 1 group I member 2 (Homo sapiens) (UniProt O75469); assay: Human pregnane X receptor (PXR) small molecule agonists, qHTS assay (AID 1346982); note: nearly all actives have a fitted effect of over 35% in size; note: potency is the fitted concentration of half-maximal effect
# Chain of Nuclear receptor subfamily 1 group I member 2 (Homo sapiens) (O75469 whole entry, looked up): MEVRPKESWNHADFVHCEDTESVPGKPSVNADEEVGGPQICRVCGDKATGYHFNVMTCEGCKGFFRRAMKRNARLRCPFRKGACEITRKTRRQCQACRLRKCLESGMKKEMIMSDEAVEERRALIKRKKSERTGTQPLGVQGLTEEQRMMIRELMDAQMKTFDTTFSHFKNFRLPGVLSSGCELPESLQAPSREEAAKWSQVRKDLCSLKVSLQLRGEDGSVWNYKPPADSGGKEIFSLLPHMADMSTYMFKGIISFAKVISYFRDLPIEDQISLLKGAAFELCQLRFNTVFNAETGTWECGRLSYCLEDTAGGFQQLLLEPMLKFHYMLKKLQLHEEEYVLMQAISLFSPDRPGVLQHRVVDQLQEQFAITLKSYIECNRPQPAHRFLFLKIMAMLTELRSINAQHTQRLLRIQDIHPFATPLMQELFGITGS
# Procedure, shortened: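 Reporter HepG2 cells expressing PXR-Luc are cultured in charcoal-stripped FBS (5%), treated with compounds for 24 hr at 37 C, and assayed by ONE-Glo luminescence after 30 min at room temperature.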
# [6] = biological target: Cytochrome P450 2D6 (Homo sapiens) (UniProt P10635); assay: Cytochrome P450 Family 2 Subfamily D Member 6 (CYP2D6) small molecule antagonists: luciferase reporter qHTS assay (AID 1671196); note: nearly all actives have a fitted effect of over 50% in size; note: potency is the fitted concentration of half-maximal effect
# Chain of Cytochrome P450 2D6 (Homo sapiens) (P10635 whole entry, looked up): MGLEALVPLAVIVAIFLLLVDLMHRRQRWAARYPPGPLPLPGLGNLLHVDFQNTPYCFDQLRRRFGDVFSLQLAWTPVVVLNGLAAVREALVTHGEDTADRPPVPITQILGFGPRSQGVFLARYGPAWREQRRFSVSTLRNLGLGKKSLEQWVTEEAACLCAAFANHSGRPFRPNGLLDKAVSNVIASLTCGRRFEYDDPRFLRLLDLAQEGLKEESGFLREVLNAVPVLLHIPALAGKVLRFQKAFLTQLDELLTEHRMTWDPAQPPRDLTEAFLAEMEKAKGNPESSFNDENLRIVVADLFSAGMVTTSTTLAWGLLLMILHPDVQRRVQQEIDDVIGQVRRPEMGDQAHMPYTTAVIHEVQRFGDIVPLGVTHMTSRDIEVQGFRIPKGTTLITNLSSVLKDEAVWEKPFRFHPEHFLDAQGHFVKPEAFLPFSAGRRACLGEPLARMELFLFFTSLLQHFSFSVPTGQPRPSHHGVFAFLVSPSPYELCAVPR
# Procedure, shortened: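 Test chemicals meet CYP2D6 plus proluciferin substrate (10 min, RT); NADPH regenerating solution then drives turnover for 1 h. Detection reagent halts the reaction; luminescence measured after 20 min.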
# [7] = biological target: Cytochrome P450 2C19 (Homo sapiens) (UniProt P33261); assay: Cytochrome P450 Family 2 Subfamily C Member 19 (CYP2C19) small molecule antagonists: luciferase reporter qHTS assay (AID 1671197); note: nearly all actives have a fitted effect of over 65% in size; note: potency is the fitted concentration of half-maximal effect
# Chain of Cytochrome P450 2C19 (Homo sapiens) (P33261 whole entry, looked up): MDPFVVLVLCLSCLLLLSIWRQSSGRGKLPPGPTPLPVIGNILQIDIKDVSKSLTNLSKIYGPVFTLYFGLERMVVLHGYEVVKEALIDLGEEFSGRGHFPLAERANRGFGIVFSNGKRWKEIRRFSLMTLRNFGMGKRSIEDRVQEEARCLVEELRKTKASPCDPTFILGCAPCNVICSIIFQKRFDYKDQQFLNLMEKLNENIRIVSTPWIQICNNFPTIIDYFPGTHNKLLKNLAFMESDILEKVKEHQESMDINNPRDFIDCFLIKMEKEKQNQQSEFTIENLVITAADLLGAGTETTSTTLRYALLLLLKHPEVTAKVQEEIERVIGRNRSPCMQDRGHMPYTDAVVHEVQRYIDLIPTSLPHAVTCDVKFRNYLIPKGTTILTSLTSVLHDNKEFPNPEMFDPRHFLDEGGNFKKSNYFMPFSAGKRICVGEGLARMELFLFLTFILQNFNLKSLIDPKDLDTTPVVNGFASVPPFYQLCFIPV
# Procedure, shortened: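 Compounds were tested on CYP2C19 activity via proluciferin conversion to luciferin. The 37C, 1 h reaction followed NADPH addition; detection reagent stopped it.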
# [8] = biological target: Cytochrome P450 2C9 (Homo sapiens) (UniProt P11712); assay: Cytochrome P450 Family 2 Subfamily C Member 9 (CYP2C9) small molecule antagonists: luciferase reporter qHTS assay (AID 1671198); note: nearly all actives have a fitted effect of over 50% in size; note: potency is the fitted concentration of half-maximal effect
# Chain of Cytochrome P450 2C9 (Homo sapiens) (P11712 whole entry, looked up): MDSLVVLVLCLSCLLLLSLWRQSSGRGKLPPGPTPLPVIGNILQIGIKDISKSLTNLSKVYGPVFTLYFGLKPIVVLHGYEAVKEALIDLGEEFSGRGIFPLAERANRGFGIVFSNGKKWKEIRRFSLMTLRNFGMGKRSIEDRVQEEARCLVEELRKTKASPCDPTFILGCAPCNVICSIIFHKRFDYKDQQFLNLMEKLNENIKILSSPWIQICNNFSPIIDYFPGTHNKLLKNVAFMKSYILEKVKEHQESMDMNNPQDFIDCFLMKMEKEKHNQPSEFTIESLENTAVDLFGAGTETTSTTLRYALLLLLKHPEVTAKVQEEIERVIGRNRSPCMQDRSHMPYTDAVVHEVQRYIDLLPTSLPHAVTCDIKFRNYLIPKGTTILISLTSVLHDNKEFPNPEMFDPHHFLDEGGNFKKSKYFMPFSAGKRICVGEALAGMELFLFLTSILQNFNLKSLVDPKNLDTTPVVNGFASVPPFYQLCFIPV
# Procedure, shortened: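 CYP2C9 activity was measured with a P450-Glo proluciferin substrate. Enzyme–substrate mix was held with compound for 10 min at room temperature, then NADPH regeneration solution was added for 1 h at 37C. Luciferin product was read as luminescence.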
# [9] = biological target: Nuclear receptor subfamily 1 group I member 2 (Rattus norvegicus) (UniProt Q9R1A7); assay: Rat pregnane X receptor (rPXR) activation by small molecules, qHTS assay (AID 1346983); conditions: rPXR luciferase reporter cells, One-Glo luminescence, 24 h; max activation: active compounds read high; note: nearly all actives have a fitted effect of over 20% in size
# Chain of Nuclear receptor subfamily 1 group I member 2 (Rattus norvegicus) (Q9R1A7 whole entry, looked up): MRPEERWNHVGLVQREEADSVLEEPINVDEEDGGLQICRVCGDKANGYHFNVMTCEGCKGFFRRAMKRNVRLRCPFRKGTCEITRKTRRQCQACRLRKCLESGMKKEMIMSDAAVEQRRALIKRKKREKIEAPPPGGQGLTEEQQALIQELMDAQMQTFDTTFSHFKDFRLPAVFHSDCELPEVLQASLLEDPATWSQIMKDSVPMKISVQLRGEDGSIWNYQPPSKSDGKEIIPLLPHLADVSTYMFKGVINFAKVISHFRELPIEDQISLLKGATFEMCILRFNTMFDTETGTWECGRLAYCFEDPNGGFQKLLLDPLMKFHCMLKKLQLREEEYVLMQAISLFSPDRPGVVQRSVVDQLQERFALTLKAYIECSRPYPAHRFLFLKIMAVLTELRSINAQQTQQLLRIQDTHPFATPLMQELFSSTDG
# Procedure, shortened: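 Cell-based rPXR luciferase reporter assay, 2,000 cells per well, rested 5hr at 37 C before compound addition in DMSO, then 24 hr at 37 C. One-Glo reagent was added and luminescence read after 30 min at room temperature.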
# [10] = biological target: Nuclear receptor subfamily 1 group I member 2 (Homo sapiens) (UniProt O75469); assay: CYP3A4 induction through human pregnane X receptor (PXR) by small molecules, qHTS assay (AID 1346984); note: nearly all actives have a fitted effect of over 40% in size
# Procedure, shortened: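 Induction measured in HepG2-based DPX-2 cells co-expressing human PXR and a CYP3A4 promoter-driven luciferase. After a 24-hour compound exposure, cells received CYP3A4 luciferin substrate at 3uM final for 3 hours, and light output was then recorded.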
Compound,Potency [1],Potency [2],Potency [3],Potency [4],Potency [5],Potency [6],Potency [7],Potency [8],max activation [9] [%],Potency [10]
C[Si](C)(C)Cl,inactive,inactive,inactive,inactive,inactive,inactive,inactive,inactive,,
CC(C)(C)c1cc(/C=C2\SC(=N)NC2=O)cc(C(C)(C)C)c1O,inactive,54.5 µM (active),inactive,,30.6 µM (active),39.9 µM (active),20 µM (active),1.78 µM (active),,
NCCCC(O)(P(=O)(O)O)P(=O)(O)O,inactive,inactive,inactive,inactive,,,,,-1.25,
C=C(C)C(=O)OCCC[Si](Cl)(Cl)Cl,inactive,inactive,inactive,inactive,inactive,,80.4 µM (active),22.7 µM (active),,
C=CC(C)C#N (centres undefined),inactive,inactive,inactive,,inactive,inactive,inactive,inactive,,
OCCN1CN(CCO)CN(CCO)C1,inactive,inactive,inactive,inactive,inactive,,,inactive,,
C/C=C/C=N/NC(=O)c1ccncc1,inactive,inactive,inactive,inactive,,,,,-3.54,inactive
O=Cc1ccc(F)cc1,inactive,inactive,inactive,inactive,,35.6 µM (active),inactive,inactive,,
CCC(C)c1cc([N+](=O)[O-])cc([N+](=O)[O-])c1OC(=O)OC(C)C (centres undefined),inactive,61.1 µM (active),inactive,61.1 µM (active),61.1 µM (active),,11.2 µM (active),35.6 µM (active),,
CC(C)=C1CC[C@@H](C)CC1=O,inactive,inactive,inactive,inactive,,inactive,inactive,inactive,,
COc1ccc2sc(C(=O)Nc3nnn[nH]3)c(OC(C)C)c2c1,inactive,38.4 µM (active),inactive,,,inactive,inactive,22.4 µM (active),,
Cn1cnc2ncnc(N)c21,inactive,inactive,inactive,inactive,inactive,,inactive,inactive,,
CCN(CC)c1cccc(C)c1,inactive,inactive,inactive,inactive,inactive,,inactive,inactive,,
CC1CCCNC1 (centres undefined),inactive,inactive,inactive,inactive,,39.1 µM (active),inactive,inactive,,
